PostGolgi ctrl: growth inhibition of yeast control strain, primary screen, counter-screen for post-Golgi transport modulator project; inhibition, % at 10 µM; efflux-deficient yeast background strain, growth absorbance A615, 16 h; 98,000 tested, 5% active; AID 738, 2007
CYP2C9 inh: blockers of cytochrome P450 2C9 activity – biochemical, luminescence, ADME assay, primary screen; P11712; CYP2C9 Supersomes, luciferin-H conversion; inhibition, % at 5 µM; 96,000 tested, 20% active; AID 777, 2007;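 active = blocking of liver enzyme CYP2C9 beyond about 50% at 5 µM, limit read from the data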
Target sequence (P11712 whole entry, looked up): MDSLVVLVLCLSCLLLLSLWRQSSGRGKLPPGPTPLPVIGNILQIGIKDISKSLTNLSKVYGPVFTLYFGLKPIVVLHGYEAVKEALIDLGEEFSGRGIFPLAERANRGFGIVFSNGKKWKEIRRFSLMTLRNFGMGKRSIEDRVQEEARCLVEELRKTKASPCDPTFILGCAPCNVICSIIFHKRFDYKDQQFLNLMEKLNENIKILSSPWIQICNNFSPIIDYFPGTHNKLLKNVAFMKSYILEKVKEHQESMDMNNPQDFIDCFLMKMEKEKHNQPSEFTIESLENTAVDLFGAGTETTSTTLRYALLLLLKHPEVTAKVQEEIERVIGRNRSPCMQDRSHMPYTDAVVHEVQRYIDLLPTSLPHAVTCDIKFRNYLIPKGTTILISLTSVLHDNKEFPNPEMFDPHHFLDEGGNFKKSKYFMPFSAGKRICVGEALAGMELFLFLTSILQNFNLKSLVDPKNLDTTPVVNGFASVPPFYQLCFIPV
CYP2C19 activ: human CYP2C19 activators, primary screen, biochemical, luminescence; Cytochrome P450 2C19 (Homo sapiens), P33261; 96,000 tested, under 10 active; activation factor at 5 µM; AID 1025, 2008; recombinant CYP2C19, luciferin-H EGE luminescence; stronger effect = higher value; 0 = fully inhibited enzyme, 1 = untreated enzyme;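 active = activation factor of at least 2 at 5 µM in the primary screen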;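 note: 0 = wells with 2.5 mM tranylcypromine and 1 = vehicle-only wells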
CYP2C9 activ: human CYP2C9 activators, primary screen, biochemical, luminescence. recombinant CYP2C9, luciferin-H conversion; stronger effect = higher value; factor 1 = untreated enzyme, 0 = blocked. activation factor at 5 µM. 96,000 tested, 1.4% active;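 active = activation factor of 2 or more for CYP2C9 at a 5 µM dose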;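 note: 0 = sulfaphenazole-blocked wells and 1 = vehicle-only wells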
PostGolgi yeast: phenotypic screen on post-Golgi transport, primary screen; post-Golgi transport phenotypic cell assay; inhibition, % at 10 µM; 98,000 tested, 0.9% active;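 note: yeast cells grown in 1536-well plates; yeast grown about 18 h at 30C before absorbance read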
CYP2C19 inhib: blockers of cytochrome P450 2C19 activity – biochemical, luminescence, ADME assay, primary screen | P33261 | CYP2C19 Supersomes, luciferin-H EGE luminescence, 30 min | inhibition, % at 5 µM | 96,000 tested, 21% active;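 active = CYP2C19 inhibition above a set limit at 5 µM in the primary screen, cut at about 50% in these data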;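 note: plate controls were negative control wells for no effect and 2.5 mM tranylcypromine positive control for full effect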
An asterisk follows results filed as active. In the library only some 32% were active in any assay of this set; here they are far more common. Cut-off read from the data, not from the text of the source, unless noted: active = inhibition above about 30%; inactive = the rest.

Screening CS(=O)(=O)N1CCN(c2ccccc2NC(=O)Cc2ccccc2)CC1 returned PostGolgi ctrl 10.1, CYP2C9 inh 49.6, CYP2C19 activ 0.4, CYP2C9 activ 0.5, PostGolgi yeast -3.1 and CYP2C19 inhib 62.5*.
For CC/C(=N\NC(=O)CSCc1ccccc1Br)c1ccc2c(c1)OCCO2 the results were PostGolgi ctrl 3.9, CYP2C9 inh -0.6, CYP2C19 activ 1.1, CYP2C9 activ 1, PostGolgi yeast 3.9 and CYP2C19 inhib -11.4.
Screening Cc1nc([N+](=O)[O-])c(Br)n1CC(=O)c1ccc(Cl)cc1 returned PostGolgi ctrl 21.7, CYP2C9 inh 66.0*, CYP2C19 activ 0.7, CYP2C9 activ 0.3, PostGolgi yeast 18.7 and CYP2C19 inhib 26.8.
For CC(=O)Nc1ccc(SC(C)C(=O)NC(N)=O)cc1 (stereo not given) the results were PostGolgi ctrl 13.3, CYP2C9 inh 17.6, CYP2C19 activ 1.2, CYP2C9 activ 0.8, PostGolgi yeast 1.0 and CYP2C19 inhib -16.2.
COc1ccc(OC)c(NC(=O)Cc2coc3cc(C)cc(C)c23)c1 was read as PostGolgi ctrl -3.5, CYP2C9 inh 55.4*, CYP2C19 activ 0.2, CYP2C9 activ 0.4, PostGolgi yeast -9.2 and CYP2C19 inhib 75.3*.
O=S(=O)(c1ccccc1)c1cccc(S(=O)(=O)N2CCCCC2)c1 was read as PostGolgi ctrl 13.5, CYP2C9 inh -23.3, CYP2C19 activ 0.1, CYP2C9 activ 1.2, PostGolgi yeast 14.9 and CYP2C19 inhib 87.3*.
For Cc1cc(C)n2cc(CSc3ncccc3C(=O)O)nc2n1 the results were PostGolgi ctrl 6.3, CYP2C9 inh -14.4, CYP2C19 activ 1.2, CYP2C9 activ 1.1, PostGolgi yeast 11.9 and CYP2C19 inhib -17.3.
Screening Cc1cccc(NC(=S)N(CCN(C)C)C(C)c2ccccn2)c1 (stereo not given) returned PostGolgi ctrl -6.8, CYP2C9 inh 2.1, CYP2C19 activ 0.9, CYP2C9 activ 1, PostGolgi yeast 10.8 and CYP2C19 inhib 12.2.
Screening O=S(=O)(Nc1ccc2c(c1)OCCO2)c1ccc(F)cc1 returned PostGolgi ctrl 14.5, CYP2C9 inh 68.7*, CYP2C19 activ 0.1, CYP2C9 activ 0.3, PostGolgi yeast -4.2 and CYP2C19 inhib 88.4*.
Screening NC(=O)C1(N2CCCCC2)CCN(C2CC(=O)N(Cc3cccs3)C2=O)CC1 (stereo not given) returned PostGolgi ctrl 11.9, CYP2C9 inh -23.6, CYP2C19 activ 1, CYP2C9 activ 1.2, PostGolgi yeast -3.3 and CYP2C19 inhib -1.7.
For COc1ccc(OC)c(-c2csc(N(Cc3ccco3)C(=O)c3cccs3)n2)c1 the results were PostGolgi ctrl 3.1, CYP2C9 inh 84.6*, CYP2C19 activ 0.2, CYP2C9 activ 0.2, PostGolgi yeast -8.0 and CYP2C19 inhib 77.8*.
For Cc1cc(C)c(NC(=O)COc2ccccc2C(=O)Nc2ccc3c(c2)oc2ccccc23)c(C)c1 the results were PostGolgi ctrl -5.3, CYP2C9 inh 96.8*, CYP2C19 activ 0.6, CYP2C9 activ 0, PostGolgi yeast -7.4 and CYP2C19 inhib 37.0.
For Cc1[nH]nc(-c2ccc(O)cc2O)c1Oc1ccccc1 the results were PostGolgi ctrl 21.0, CYP2C9 inh 98.9*, CYP2C19 activ 0, CYP2C9 activ 0, PostGolgi yeast -1.1 and CYP2C19 inhib 100.4*.
Screening CCOC(=O)C1C(=O)NC(N2CCc3ccccc32)=NC1c1ccccc1 (stereo not given) returned PostGolgi ctrl -6.2, CYP2C9 inh -10.4, CYP2C19 activ 0.9, CYP2C9 activ 1.1, PostGolgi yeast -0.3 and CYP2C19 inhib 8.2.
Screening CCOc1ccc(N(C)S(=O)(=O)c2ccc3[nH]cc(C(=O)NCC4CCCO4)c(=O)c3c2)cc1 (stereo not given) returned PostGolgi ctrl -0.9, CYP2C9 inh 73.5*, CYP2C19 activ 0.8, CYP2C9 activ 0.3, PostGolgi yeast -8.9 and CYP2C19 inhib 23.6.
For COc1ccc(C2CC(=O)C3=C(C2)NC(C)=C(C(=O)Nc2ccccc2C)C3c2coc3ccc(C)cc3c2=O)cc1OC (stereo not given) the results were PostGolgi ctrl 24.7, CYP2C9 inh 30.7, CYP2C19 activ 0.8, CYP2C9 activ 0.7, PostGolgi yeast 98.0* and CYP2C19 inhib 17.4.
CCOP(=O)(c1ccccc1)c1nc(-c2ccc(F)cc2)oc1N1CCCCC1 (stereo not given) was read as PostGolgi ctrl 32.3*, CYP2C9 inh 29.9, CYP2C19 activ 0.8, CYP2C9 activ 0.7, PostGolgi yeast -1.8 and CYP2C19 inhib 18.1.

Compound activity: PubChem BioAssay, several laboratories
